High-throughput results: PubChem, National Center for Advancing Translational Sciences (NCATS)
HepG2 tox: qHTS for Inhibitors of TGF-b: Cytotox Counterscreen | Potency, µM (titrated, usually from 46.1 µM), inactives show at the highest dose activity change, negative = cytotoxicity, hits mostly cytotoxic | 410,000 tested, 0.76% active | AID 588856, 2011 | HepG2 CAGA-GFP viability, ATP luminescence, 18 h
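HepG2 CAGA-GFP cells (1000/well, DMEM with 1% FBS) received compound, then TGF-beta at 500 pg/mL final, and were incubated 18 hours at 37 degrees C. Viability was read by CellTiter-Glo luminescence. Media-only wells were set as complete cell-killing and DMSO as no toxicity.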
TDP1 cell noCPT: qHTS for Inhibitors of human tyrosyl-DNA phosphodiesterase 1 (TDP1): qHTS in cells in absence of CPT. DT40 Tdp1-/- hTDP1 cells, no CPT, ATP luminescence, 48 h. Potency, µM (top dose mostly 46.2 µM), without a hit: top-dose activity change, negative = growth inhibition, hits mostly inhibitors. 420,000 tested, 15% active. AID 686978, 2013; also: % is scaled to controls: 0 for no effect and ±100 for the full control effect; nearly all actives have a fitted effect of over 55% in size
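Growth kinetics read by CellTiter-Glo luminescence after ≥48 hr at 37 °C. Cells: DT40 Tdp1-/- stably carrying human TDP1, 400 per well, compound exposure in the absence of CPT (DMSO vehicle).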
TDP1 cell CPT: qHTS for Inhibitors of human tyrosyl-DNA phosphodiesterase 1 (TDP1): qHTS in cells in presence of CPT; Potency, µM (top dose mostly 46.2 µM), inactives show at the top dose activity change, negative = growth inhibition, hits mostly inhibitors; chicken DT40 Tdp1-/-;hTDP1 cells + 20 nM CPT, ATP luminescence, 48 h; 420,000 tested, 12% active; also: % is scaled to controls: 0 for no effect and ±100 for the full control effect; nearly all actives have a fitted effect of over 55% in size
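Chicken DT40 Tdp1-/- cells stably complemented with human TDP1 were seeded at 400 cells/well in medium containing 20 nM camptothecin, exposed to pin-transferred compounds, and grown at 37 °C for at least 48 hr. Viability was read as ATP luminescence.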
ATXN viability: Viability Counterscreen for Primary qHTS for Inhibitors of ATXN expression | AID 651635, 2014 | 400,000 tested, 0.49% active | Potency, µM (series often up to 56.7 µM), most hits filed as cytotoxic | S2 cells (HEK-293 line with an ATXN2-luciferase reporter) viability, CellTiter-Fluor protease fluorescence, 24 h; also: nearly all actives have a fitted effect of over 40% in size
TGFb SMAD3 inh: qHTS for Inhibitors of TGF-b; HepG2 CAGA-GFP TGF-b/SMAD3 reporter, GFP fluorescence, 18 h; TGF-beta stimulated, 500 pg/mL final; Potency, µM (doses to about 46.1 µM), without a hit: at the highest dose activity, negative = inhibition, most hits filed as inhibitors; 410,000 tested, 1.2% active; also: % is scaled to controls: 0 for no effect and ±100 for the full control effect; nearly all actives have a fitted effect of over 65% in size
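Cell-based qHTS in HEPG2 carrying a CAGA-GFP Smad reporter; compounds added before 500 pg/mL final TGF-beta, 18 h incubation at 37 degrees C, GFP fluorescence quantified per cell by imaging cytometry.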
ATXN2 expr inh: Primary qHTS for Inhibitors of ATXN expression | 360,000 tested, 0.72% active | Potency, µM (highest dose often 57 µM), inactives show at the highest dose activity change, negative = inhibition, usual class: inhibitors | HEK-293 ATXN2-luciferase reporter, luminescence, 24 h | AID 1745845, 2022; also: % is scaled to controls: 0 for no effect and ±100 for the full control effect; nearly all actives have a fitted effect of over 55% in size
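qHTS (up to 57 uM final) was run with 24 h compound exposure of reporter cells at 37 °C. Each well was multiplexed: SteadyGlo luminescence measured ATXN2-luciferase expression after a fluorogenic Gly-Phe-AFC viability readout (25 uM final).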
The depositor's hits bear a star. An excerpt weighted towards active compounds, which were near 17% of everything screened. Calls follow the shape of the dose curve; as a rule, active = well fitted curve in the direction sought with a large enough effect; inconclusive = small, poorly fitted or top-dose-only effect, or another doubt; inactive = no such curve, though single readings can be large; an effect the other way counts as inactive or inconclusive. Potency is read from the fitted curve at half-maximal effect.

O=C(NCc1ccc(Cl)cc1)C1CCCN(c2ncnc3c2nc2n3CCCCC2)C1 (stereo not given) was read as HepG2 tox -7%, TDP1 cell noCPT inconclusive, TDP1 cell CPT inconclusive, ATXN viability inactive and TGFb SMAD3 inh 16%.
Cc1ccc(N(CC2CO2)S(=O)(=O)c2ccccc2[N+](=O)[O-])cc1 (stereo not given) was read as HepG2 tox -1%, TDP1 cell noCPT inconclusive, TDP1 cell CPT -29%, ATXN viability inactive, TGFb SMAD3 inh 3% and ATXN2 expr inh 3%.
`CO/N=C/c1ccc(N2CCN(C(=O)c3ccc(Cl)cc3Cl)CC2)c([N+](=O)[O-])c1` gave HepG2 tox -12%, TDP1 cell noCPT 5.8µM*, TDP1 cell CPT 10µM*, ATXN viability inactive, TGFb SMAD3 inh -23% and ATXN2 expr inh -31%.
Screening CCOC(=O)c1c(C)[nH]c(C)c1S(=O)(=O)N1CCCC(C(=O)Nc2ccc(C)c(N(C)C)c2)C1 (stereo not given) returned HepG2 tox -22%, TDP1 cell noCPT inconclusive, TDP1 cell CPT inconclusive, ATXN viability inactive, TGFb SMAD3 inh inconclusive and ATXN2 expr inh 7%.
`COCCNc1ncnc2ccc(-c3ccccc3C)cc12` gave TDP1 cell noCPT 21µM* and TDP1 cell CPT 10µM*.
For CCOc1ccc(CCNC(=O)CSc2n[nH]c(N)n2)cc1OCC the results were HepG2 tox -55%, TDP1 cell noCPT 0%, TDP1 cell CPT -4%, ATXN viability inactive, TGFb SMAD3 inh 0% and ATXN2 expr inh 1%.
Screening CCCNC(=O)N(C)C[C@H]1Oc2ncc(C#CCc3ccccc3)cc2C(=O)N([C@H](C)CO)C[C@H]1C returned HepG2 tox -33%, TDP1 cell noCPT 10µM*, TDP1 cell CPT 29µM*, ATXN viability inactive, TGFb SMAD3 inh -1% and ATXN2 expr inh -6%.
COc1ccccc1N1CCN(S(=O)(=O)c2c(C)sc3ncn(CC(=O)Nc4ccccc4F)c(=O)c23)CC1 was read as HepG2 tox -14%, TDP1 cell noCPT -3%, TDP1 cell CPT 1%, ATXN viability inconclusive, TGFb SMAD3 inh 2% and ATXN2 expr inh 15%.
For O=c1cc(-c2cccc3c2Sc2ccccc2S3)oc(N2CCOCC2)c1 the results were ATXN2 expr inh -29%.
Screening COc1ccc(-c2noc(CCC(=O)Nc3ccc4c(c3)OCCO4)n2)cc1 returned HepG2 tox -13%, TDP1 cell noCPT 15µM*, TDP1 cell CPT 16µM*, ATXN viability inactive, TGFb SMAD3 inh inconclusive and ATXN2 expr inh 17%.
Screening COc1cccc(-c2ncc3ccccc3c2COC(=O)c2ccc(F)cc2)c1 returned HepG2 tox -1%, TDP1 cell noCPT 21µM*, TDP1 cell CPT inconclusive, ATXN viability inactive, TGFb SMAD3 inh 0% and ATXN2 expr inh -18%.
`CCN(Cc1ccccc1)C(c1ccc(Cl)cc1)c1nnnn1C(C)(C)C` (stereo not given) gave HepG2 tox -8%, TDP1 cell noCPT inconclusive, TDP1 cell CPT 26µM*, ATXN viability inactive, TGFb SMAD3 inh inconclusive and ATXN2 expr inh -20%.
Fc1ccc(C(c2nnnn2C2CCCCC2)N2CCCC2)cc1 (stereo not given) was read as HepG2 tox 1%, TDP1 cell noCPT -25%, TDP1 cell CPT -1%, ATXN viability inactive and TGFb SMAD3 inh 8%.
For Cc1ccc(C(=O)/C=C/c2ccc3c(c2)OCO3)o1 the results were HepG2 tox -44%, TDP1 cell noCPT 21µM*, TDP1 cell CPT 18µM*, ATXN viability inactive, TGFb SMAD3 inh inconclusive and ATXN2 expr inh 7%.
`CCO[C@@H]1OC(C(=O)N2CCCCCCC2)=C[C@H](c2cn(C(C)=O)c3ccccc23)[C@H]1CCCO` gave HepG2 tox -13%, TDP1 cell noCPT inconclusive, TDP1 cell CPT 16µM*, ATXN viability inconclusive, TGFb SMAD3 inh -24% and ATXN2 expr inh -10%.
Screening O=C(c1ccco1)N1CCCN(Cc2nc(-c3cccs3)no2)CC1 returned HepG2 tox -4%, TDP1 cell noCPT -8%, TDP1 cell CPT -5%, ATXN viability inactive and TGFb SMAD3 inh 1%.
`CCSc1nnc(NC(=O)c2cnccn2)s1` gave HepG2 tox -17%, TDP1 cell noCPT -4%, TDP1 cell CPT -3%, ATXN viability inactive, TGFb SMAD3 inh -3% and ATXN2 expr inh 8%.
`COc1cc2ccccc2cc1C(=O)N1CCN(C(C)=O)CC1` gave HepG2 tox 6%, TDP1 cell noCPT 0%, TDP1 cell CPT 16%, ATXN viability inactive, TGFb SMAD3 inh 0% and ATXN2 expr inh 10%.
For COC(=O)c1ccc(NC(=O)CSc2ncc3c(n2)-c2cc(Cl)ccc2N(Cc2ccccc2)S3(=O)=O)cc1 the results were HepG2 tox -16%, TDP1 cell noCPT 21µM*, TDP1 cell CPT inconclusive, ATXN viability inactive, TGFb SMAD3 inh -5% and ATXN2 expr inh 7%.
`O=C1CN(C(=O)c2ccc(S(=O)(=O)N3CCCCC3)cc2)C(c2ccc(F)cc2)c2cc(Br)ccc2N1` (stereo not given) gave HepG2 tox -36%, TDP1 cell noCPT 21µM*, TDP1 cell CPT 26µM*, ATXN viability inactive, TGFb SMAD3 inh inconclusive and ATXN2 expr inh 2%.
Cc1nc2ccc(NS(=O)(=O)c3ccc(F)c(F)c3)cc2s1 was read as HepG2 tox -10%, TDP1 cell noCPT inconclusive, TDP1 cell CPT 18µM*, ATXN viability inactive, TGFb SMAD3 inh -9% and ATXN2 expr inh -19%.
Screening CC1Sc2ccc(S(=O)(=O)N3CCN(c4cccc(Cl)c4)CC3)cc2NC1=O (stereo not given) returned HepG2 tox -19%, TDP1 cell noCPT inconclusive, TDP1 cell CPT -22%, ATXN viability inactive and TGFb SMAD3 inh inconclusive.
O=C(c1ccc(S(=O)(=O)Cc2cc(F)ccc2F)c([N+](=O)[O-])c1)N1CCCCC1 was read as HepG2 tox -1%, TDP1 cell noCPT 23µM*, TDP1 cell CPT inconclusive, ATXN viability inconclusive, TGFb SMAD3 inh inconclusive and ATXN2 expr inh 8%.
For O=C(N/C(=C/c1cccnc1)C(=O)N1CCCCCC1)c1cccc(Br)c1 the results were HepG2 tox -15%, TDP1 cell noCPT -28%, TDP1 cell CPT -21%, ATXN viability inactive, TGFb SMAD3 inh -20% and ATXN2 expr inh 5%.
